Mtb BioA inh: inhibitors of Mycobacterium tuberculosis BioA enzyme | purified M. tuberculosis BioA enzyme, plate reader | hit rate 0.096% among 360,000 | AID 602481 | inhibition, % at 9.99 µM; in the data active = inhibition above about 40%
Vc quorum ag: inducers of Vibrio cholerae quorum light production without autoinducers. V. cholerae BH1578 lux reporter, luminescence, 6 h. activation, % at 18.7 µM. hit rate 0.16% among 350,000; in the data active = activation mostly above about 9.7%, no sharp cut-off
Mtb FBA inh: inhibitors of M. tuberculosis fructose-bisphosphate aldolase; P9WQA3; purified M. tuberculosis FBA, fluorescence read-out; hit rate 2.3% among 360,000; inhibition, % at 1 µM; in the data active = inhibition above about 27%;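 also: 0% = vehicle and 100% = reference inhibitor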
Target sequence (P9WQA3 whole entry, looked up): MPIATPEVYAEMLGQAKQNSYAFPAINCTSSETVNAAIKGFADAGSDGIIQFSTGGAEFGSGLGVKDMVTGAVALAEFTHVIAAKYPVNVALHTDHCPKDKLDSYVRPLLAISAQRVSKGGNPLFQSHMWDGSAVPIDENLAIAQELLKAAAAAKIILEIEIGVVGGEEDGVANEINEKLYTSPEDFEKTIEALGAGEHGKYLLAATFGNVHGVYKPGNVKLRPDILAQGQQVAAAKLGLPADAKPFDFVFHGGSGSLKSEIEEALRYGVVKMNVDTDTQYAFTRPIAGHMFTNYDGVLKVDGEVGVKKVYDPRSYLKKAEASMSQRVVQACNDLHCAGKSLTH
GDH-TPI counter: GDH-TPI coupled enzyme inhibition counter-screen; GDH-TPI coupled enzyme counterscreen, NADH absorbance; inhibition, % at 4.8 µM; hit rate 1.2% among 360,000; AID 588335; in the data active = inhibition above about 30%;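 also: 0% = DMSO wells and 100% = wells lacking the enzyme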
An asterisk follows results filed as active; i = inactive; x = no result shown; + = active, no number. Rows were chosen to be rich in hits. Some 3% of all compounds tested hit in one or more screens of this group.

SMILES	Mtb BioA inh	Vc quorum ag	Mtb FBA inh	GDH-TPI counter
O=C1Nc2ccccc2/C1=C/c1cnc[nH]1	x	i	-6	31*
Cn1c(C(=O)NCCN2CCOCC2)cc2c(=O)n3ccccc3nc21	-1	i	+	22
Cc1ccc(-n2c(N)c(S(=O)(=O)c3ccccc3)c3nc4ccccc4nc32)cc1	x	-4	33*	7
O=C(C[C@@H]1C=C[C@@H](NC(=O)Nc2cc(F)ccc2F)[C@H](CO)O1)NCc1ccccn1	-2	x	x	x
CC1=CS/C(=C(/C#N)C(=O)NCc2ccco2)N1c1ccccc1	0	0	-1	51*
O=C(CN1C(=O)S/C(=C\c2cccs2)C1=O)Nc1ccc(C(=O)O)c(O)c1	4	-2	-8	49*
O=C(c1ccc(O)c(Br)c1)c1cc(Br)ccc1O	1	-5	-5	35*
COc1c2ccoc2nc2c(OC)c(O)ccc12	-2	0	6	9
N#Cc1c(C(F)(F)F)cc(C2CC2)[nH]c1=O	0	0	+	24
O=C(C[C@@H]1CC[C@@H]2[C@H](COC[C@H](O)CN2Cc2ccccc2)O1)N[C@H]1CCN(Cc2ccccc2)C1	-2	x	x	x
CCOc1cc(C2NN=C(c3ccc(C)cc3)S2)ccc1O (configuration not stated)	x	0	4	34*
CCOc1cccc2sc(Nc3nc4ccc(NC(C)=O)cc4s3)nc12	x	0	119*	39*
COc1cccc(N=Nc2c(N)[nH]n3c(=O)cc(-c4ccccc4)nc23)c1	0	-1	-6	-1
COc1cccc(-c2cc(C(=O)NCc3ccco3)no2)c1	2	0	3	-2
C=CCn1c(-c2cccc(OC)c2)nc2nc3ccccc3nc21	1	0	3	54*
O=c1[nH]c2ccccc2c(=O)c2ccccc12	-1	-5	1	12
CCc1cc2c(=O)c(-c3nc4ccccc4n3C)c(C)oc2c(CN2CCN(CCO)CC2)c1O	0	i	12	35*
N#C/C(=C/c1ccc(CNS(=O)(=O)c2ccccc2)o1)C(N)=O	6	-1	-1	37*
COc1ccc(S(=O)(=O)N(C)C[C@@H]2OCCCC[C@@H](C)Oc3ccc(NC(=O)c4ccccc4)cc3C(=O)N([C@H](C)CO)C[C@@H]2C)cc1	-4	x	x	x
Cc1ccc(N=Nc2c(N)[nH]n3c(=O)cc(-c4ccccc4)nc23)cc1	-2	32*	-1	1
CCn1c(SCC(=O)Nc2oc(-c3ccccc3)c(-c3ccccc3)c2C#N)nnc1-c1ccco1	x	i	-2	14
COCC(=O)Nc1nnc(-c2cccs2)s1	-1	-1	23	25
N/C(=N\N=C\c1ccco1)SC1CC(=O)N(c2ccc(C(=O)O)cc2)C1=O (configuration not stated)	x	i	-7	45*
COc1cc(C(=O)OCC(=O)c2cc(C)n(C)c2C)cc(OC)c1OC	x	2	-7	-9
CO[C@H](CN(C)Cc1cc(F)ccc1F)[C@H](C)CN([C@@H](C)CO)S(=O)(=O)c1ccc(F)cc1	0	x	x	x
SMILES	Mtb BioA inh	Vc quorum ag	Mtb FBA inh	GDH-TPI counter
Cc1cc(=S)[nH]c(=S)[nH]1	-3	-1	-1	35*
CCCCNc1c(-c2ccc(OC)c(SC3CCCCC3)c2)nc2cc(C)ccn12	-2	7	24	18
CN(/N=C/C=C/c1ccccc1)c1cc(=O)n(C)c(=O)[nH]1	-2	-1	-5	73*
O=C(CSc1nc2[nH]c(=O)cc(O)c2s1)Nc1ccc(Br)cc1	-5	-1	6	32*
CCC(CC)NC(=O)c1ccc2c(c1)OCCO2	-2	25*	0	-3
O=C1OC(Cc2ccccn2)C(=O)C1=C1SCCS1 (configuration not stated)	12	-1	-3	41*
CC1=CC(=C(C#N)C#N)C=C(C)N1CCN1CCNCC1	x	i	-2	31*
COc1ccc(-c2ccc(OC)cc2C(=O)O)cc1	-1	i	4	-15
C[C@H](CO)N1C[C@H](C)[C@@H](CN(C)S(=O)(=O)c2ccc(Cl)cc2)Oc2ccc(NC(=O)c3ccncc3)cc2C1=O	-1	x	x	x
Cc1c(C(=O)O)sc2nc(-c3cccs3)cc(C(F)(F)F)c12	4	0	32*	21
CCOc1cc(S(=O)(=O)N2CCN(S(=O)(=O)CC)CC2)c(OCC)cc1-n1cnnn1	-1	0	9	1
NCCSC1CC(=O)N(c2ccc(Cl)c(Cl)c2)C1=O (configuration not stated)	-1	i	47*	11
O=C(CC1CC1)Nc1ccc2c(c1)[C@H]1C[C@H](CC(=O)N3CCOCC3)O[C@@H](CO)[C@H]1O2	1	x	x	x
Cc1nonc1C(=O)N/N=C/c1ccc([N+](=O)[O-])o1	1	i	-6	8
CC(=C/c1ccccc1)/C=N/NC(=O)c1nnn(-c2nonc2N)c1CN1CCC(C)CC1	-1	0	-1	4
CCOc1cccc2cc(C(=O)NCc3ccccc3)c(=N)oc12	-1	1	2	1
O=C(N/N=C1\CCCc2c1[nH]c1ccc(Cl)cc21)c1ccncc1	1	-1	-3	41*
O=C(N/N=C/c1ccc([N+](=O)[O-])cc1)c1ccccc1OCc1ccccc1	0	i	0	11
O=C(O)c1ccccc1NC(=O)c1cc2ccccc2oc1=O	-5	-2	1	50*
COc1ccc(CNC(=O)C[C@@H]2C[C@H]3c4cc(NS(C)(=O)=O)ccc4O[C@H]3[C@@H](CO)O2)cc1	-2	x	x	x
CS(=O)(=O)NN1C(=O)c2ccccc2NC1c1cccc2cccnc12 (configuration not stated)	x	1	5	1
CC(/C=N\NC(=O)CN1CCN(Cc2ccccc2)CC1)=C\c1ccco1	x	i	-6	53*
COCCCNC(=O)/C(=C\c1cccn1C)NC(=O)c1cccs1	-3	-3	3	34*
O=C(N[C@H]1CC[C@@H](CCn2cc(C3(O)CCCC3)nn2)O[C@H]1CO)C1CCC1	-5	x	x	x
O=c1ccc2ccc(O[C@@H]3O[C@H](CO)[C@@H](O)[C@H](O)[C@H]3O)c(O)c2o1	-1	0	6	26
SMILES	Mtb BioA inh	Vc quorum ag	Mtb FBA inh	GDH-TPI counter
Cc1c(NC(=S)N/N=C/C=C/c2ccccc2)c(=O)n(-c2ccccc2)n1C	-4	i	0	62*
CCn1c(SCC(=O)c2ccc(NS(=O)(=O)c3ccccc3)cc2)nnc1-c1cccs1	-7	x	8	34*
CCOC(=O)c1cc2c(nc1N)CC(C)(CC)OC2 (configuration not stated)	0	4	112*	14
Cc1ccccc1N1CCN(S(=O)(=O)c2nnc(NC(=O)c3ccco3)s2)CC1	2	0	2	35*
COc1c(OC(C)=O)ccc(/C=C/c2ccc3ccccc3n2)c1[N+](=O)[O-]	-1	2	-1	43*
CCCC(=O)Nc1ccc2c(c1)OC[C@@H](C)N(C(=O)c1ccncc1)C[C@@H](C)[C@@H](OC)CN(C)C2=O	0	x	x	x
CC(C)NC(=O)Nc1ccc2c(c1)C(=O)N([C@@H](C)CO)C[C@@H](C)[C@H](CN(C)C(=O)C1CCCCC1)OCCCC[C@@H](C)O2	0	x	x	x
CC(/C=N/NC(=O)c1sc(N)nc1C)=C\c1ccccc1	x	i	-4	37*
CC(=O)Nc1ccc(C=NNC(=O)c2ccc(NS(=O)(=O)c3cccs3)cc2)cc1	2	i	2	59*

Assay outcomes (PubChem BioAssay)
